Bioassay records as filed in PubChem BioAssay.
Hits are enriched below; roughly 12% of the tested compounds scored in any of these assays.
JMJD2A Tudor – JMJD2A Tudor domain (human) inhibition; O75164; AlphaScreen JMJD2A-Tudor / H3K4me3 peptide binding; Potency, µM (top dose mostly 114 µM), usual class: inhibitors; actives 4.4% (n = 390,000); AID 504339; further: nearly all actives have a fitted effect of over 50% in size
PLK1 PBD block – inhibitors of human PLK1 polo-box domain binding. AID 720504. Potency, µM, most hits filed as inhibitors. actives 2.8% (n = 360,000). Plk1 PBD binding of FITC phosphopeptide, fluorescence polarization. P53350; further: series mostly up to about 57 µM; nearly all actives have a fitted effect of over 65% in size
HP1b chromo inh – HP1-beta chromodomain-methylated histone interaction inhibition | P83916 | AlphaScreen HP1-beta / biotin-H3K9me3 peptide binding | Potency, µM (series often up to 114 µM), most hits filed as inhibitors | actives 0.56% (n = 390,000); further: nearly all actives have a fitted effect of over 70% in size
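AlphaScreen: HP1-beta (50 nM) preformed 30 min with biotin-H3(1-18)K9me3 peptide (50 nM) in PBS pH 7.4, 0.01% Tween-20. Compound added for 30 min at RT, then streptavidin donor/nickel chelate acceptor beads (10 ug/mL) for 30 min.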
G9a block – inhibitors of human histone lysine methyltransferase G9a; AID 504332; G9a H3K9 monomethylation, AlphaScreen, 2 h; actives 8.8% (n = 350,000); Potency, µM (top dose mostly 102 µM), hits mostly inhibitors; Q96KQ7; further: nearly all actives have a fitted effect of over 75% in size
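Chemiluminescent proximity detection of H3K9 monomethylation, read after 10 min bead incubation in the dark. Reaction: 20 nM G9a, 500 nM biotin-H3K9 peptide, 20 uM SAM cofactor, 2 h, room temperature, following 15 min enzyme-compound preincubation.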
BAZ2B block – BAZ2B (human) inhibition | Potency, µM (top dose mostly 114 µM), usual class: inhibitors | actives 4.4% (n = 360,000) | AlphaScreen BAZ2B-H3K14Ac peptide displacement | AID 504333; further: nearly all actives have a fitted effect of over 60% in size
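Inhibition is scored as reduced AlphaScreen emission. The BAZ2B/b-H3(5-23)K14Ac complex (50 nM each) in PBS pH 7.4, 0.01% Tween-20 meets compound (up to 110 uM) for 30 min at RT before bead addition.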
PI5P4Ka inh – blocks human PI5P4K alpha kinase activity. max response, %. PI5P4Kalpha enzyme, ADP-Glo luminescence, 60 min; hits give low values. actives 1.2% (n = 330,000). P48426; active means max response of -50% or lower; inconclusive means between -30% and -50%; inactive means -30% or higher; further: value at the top dose of about 77 µM
Target sequence (P48426 whole entry, looked up): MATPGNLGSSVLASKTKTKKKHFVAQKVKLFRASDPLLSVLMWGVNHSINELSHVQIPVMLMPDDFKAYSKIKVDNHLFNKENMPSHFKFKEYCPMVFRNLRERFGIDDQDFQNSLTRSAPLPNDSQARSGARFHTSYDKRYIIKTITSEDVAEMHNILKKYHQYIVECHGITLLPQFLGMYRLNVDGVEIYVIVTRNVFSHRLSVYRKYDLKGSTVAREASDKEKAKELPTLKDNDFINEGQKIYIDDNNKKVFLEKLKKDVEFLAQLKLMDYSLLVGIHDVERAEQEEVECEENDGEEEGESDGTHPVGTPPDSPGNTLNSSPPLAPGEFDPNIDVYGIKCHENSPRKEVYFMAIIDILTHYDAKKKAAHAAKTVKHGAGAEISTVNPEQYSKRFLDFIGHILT
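ADP-Glo luminescence end-point after a 60 min room-temperature kinase reaction. PI5P4Kalpha and substrate in HEPES pH 7.4 buffer with EGTA, 0.1% CHAPS and 5% DMSO; ATP at 5 microM final.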
Large screens that a line does not name were inactive. Unless noted, the call rests on the fitted dose curve; in most records, active means well fitted curve in the direction sought with a large enough effect; inconclusive means small, poorly fitted or top-dose-only effect, or another doubt; inactive means no such curve, though single readings can be large; an effect the other way counts as inactive or inconclusive.

COc1ccccc1N1CCN(CC(=O)c2ccc(F)cc2)CC1	JMJD2A Tudor 14.1µM, HP1b chromo inh inconclusive, BAZ2B block 56.2µM (no result: G9a block)
COc1ccc(OC)c(Nc2nc(-c3sc(NC(=O)CC(C)C)nc3C)cs2)c1	JMJD2A Tudor 45µM, HP1b chromo inh inconclusive, G9a block 8.9µM, BAZ2B block inconclusive
Cc1ccc(S(=O)(=O)N2CCC(C(=O)OCC(=O)N(Cc3ccccc3)C(C)(C)C)CC2)cc1C	none
Cc1cc(C)c(NC(=O)CCCCCNC2CCCCC2)c(C)c1	JMJD2A Tudor inconclusive, PLK1 PBD block 26.7µM
COc1ccc(CCNS(=O)(=O)c2cccc(C(=O)O)c2)cc1OC	PLK1 PBD block 3.4µM, HP1b chromo inh inconclusive, PI5P4Ka inh inconclusive
Cc1c(C(=O)NNS(=O)(=O)c2ccccc2Cl)sc(=S)n1C	none
CCOC(=O)c1c(NC(=O)COC(=O)c2nccnc2N)sc2c1CCC2	none
C=CCOn1c(=O)c(-c2ccccc2)[n+]([O-])c2ccccc21	none
CO/N=C/c1ccc(Oc2ccc([N+](=O)[O-])cc2[N+](=O)[O-])c(OC)c1	JMJD2A Tudor inconclusive, HP1b chromo inh inconclusive, G9a block inconclusive, BAZ2B block inconclusive
COc1ccc(CN(C(=O)Nc2ccccc2)c2ccccn2)cc1OC	BAZ2B block inconclusive (no result: PLK1 PBD block, PI5P4Ka inh)
COc1ccc(NS(=O)(=O)c2cnc(N)nc2)cc1Cl	JMJD2A Tudor 50µM (no result: PLK1 PBD block, PI5P4Ka inh)
CC(=O)Nc1ccc(S(=O)(=O)N(CCCN2CCOCC2)Cc2cccs2)cc1	JMJD2A Tudor 45µM, G9a block 40µM, BAZ2B block 79µM
O=C1C(=O)N(c2cccc(Cl)c2)C(c2ccccc2[N+](=O)[O-])/C1=C(\O)c1ccccc1 (stereo not given)	JMJD2A Tudor inconclusive, PLK1 PBD block inconclusive, G9a block 28.2µM, BAZ2B block 79.4µM (no result: PI5P4Ka inh)
CCN(C(=O)c1coc(=O)c(Br)c1)c1ccc2c(c1)OCO2	JMJD2A Tudor 50µM, G9a block 20µM, BAZ2B block 50µM (no result: PI5P4Ka inh)
Cc1ccc(C2c3c(oc4ccccc4c3=O)C(=O)N2c2nnc(C(C)C)s2)o1 (stereo not given)	G9a block 50µM
COc1ccc(-c2csc(NC(=O)CSc3n[nH]c(C)n3)n2)cc1	none
CSc1ccccc1C(=O)N1CCN(S(=O)(=O)c2sc(C(=O)O)c(C)c2C(=O)O)CC1	JMJD2A Tudor inconclusive, G9a block inconclusive
CCOC(=O)NC1C=CS(=O)(=O)C1 (stereo not given)	G9a block 50µM
Cc1sc2nc3ccc(N4CCCCC4)nn3c(=O)c2c1C	PLK1 PBD block inconclusive, G9a block 31.6µM
Fc1ccc(C2c3cccn3CCN2C(=S)Nc2cccc(Br)c2)cc1 (stereo not given)	G9a block 71µM
Cc1cc2cc(C(c3nnnn3CC3CCCO3)N3CCCc4ccccc43)c(=O)[nH]c2cc1C (stereo not given)	JMJD2A Tudor inconclusive, G9a block inconclusive (no result: PI5P4Ka inh)
OCCNc1cnc2ccccc2n1	PLK1 PBD block 12µM
O=C(Nc1nnc(-c2ccc(Cl)cc2)o1)Nc1ccccc1Cl	none
O=C(CNCCO)Nc1ccc(F)c(Cl)c1	none
Cc1ccsc1C1Nc2ccc3ncccc3c2C2=C1C(=O)CC(C)(C)C2 (stereo not given)	none (no result: PI5P4Ka inh)
CCN1C(=O)N[C@H](c2ccc(Br)cc2)C(C(C)=O)=C1C	G9a block 45µM
COc1cc(OC)c(OC)cc1/C=C1\SC(N2CCCCC2)=NC1=O	G9a block inconclusive, PI5P4Ka inh inconclusive
